MMP-13 inhibitor – human MMP13 inhibitors, primary screen, biochemical, FRET peptide cleavage. Collagenase 3 (Homo sapiens), P45452. MMP-13 fTHP FRET cleavage, Mca fluorescence. inhibition, % at 4 µM. 0.07% of 65,000 active;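 active = inhibition above the mean of compound-free control plate wells plus 3 SD, cut at about 14% in these data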;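 also: 0% = DMSO wells and 100% = wells with reference MMP-13 inhibitor after basal subtraction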
FXIa inh mix – FXIa protease inhibitors in compound pools, primary screen, biochemical, 10-compound mixtures. Coagulation factor XI (Homo sapiens), P03951. purified FXIa, fluorogenic substrate, pooled mixtures. inhibition, % at 5 µM. 0.19% of 62,000 active. AID 680, 2007;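 also: each value is inhibition by a whole ten-compound pool holding the compound; 0% = enzyme with no mixture and 100% = wells lacking enzyme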
E coli RNAP – E. coli RNAP inhibitors, biochemical | DNA-directed RNA polymerase subunit beta (Escherichia coli (strain K12)), P0A8V2 | E. coli RNA polymerase, fluorescence transcription assay | inhibition, %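 (tested at 10 µM)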 | 0.2% of 62,000 active; in the data active = inhibition above about 20%;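 also: 0% = enzyme without compound and 100% = no enzyme blank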
WNV protease inh – inhibitors of WNV NS2B-NS3 protease, primary screen, biochemical, fluorogenic substrate. Genome polyprotein (West Nile virus), P06935. fluorogenic substrate Ex360/Em465; stronger effect = lower value. z-score (concentration not given with the values). 0.18% of 65,000 active. AID 577, 2007; in the data active = z-score below about -3
MT1-MMP txn act – MT1-MMP promoter reporter activation – cell-based, luciferase luminescence, primary screen. HT1080 MT1-MMP promoter luciferase reporter, overnight; stronger effect = higher value. activation factor at 10 µM. 0.16% of 86,000 active. AID 750, 2007;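 active = activation factor of at least 2 for MT1-MMP transcription at 10 µM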
FXIIa inh mix – human factor XIIa inhibitors, primary screen, biochemical, pooled compound mixtures, fluorogenic substrate; purified FXIIa; inhibition, % at 5 µM; 0.2% of 62,000 active; Coagulation factor XII (Homo sapiens), P00748;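 also: 0% = enzyme without compound and 100% = no enzyme blank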
Target sequence (P00748 20-372 limits assumed): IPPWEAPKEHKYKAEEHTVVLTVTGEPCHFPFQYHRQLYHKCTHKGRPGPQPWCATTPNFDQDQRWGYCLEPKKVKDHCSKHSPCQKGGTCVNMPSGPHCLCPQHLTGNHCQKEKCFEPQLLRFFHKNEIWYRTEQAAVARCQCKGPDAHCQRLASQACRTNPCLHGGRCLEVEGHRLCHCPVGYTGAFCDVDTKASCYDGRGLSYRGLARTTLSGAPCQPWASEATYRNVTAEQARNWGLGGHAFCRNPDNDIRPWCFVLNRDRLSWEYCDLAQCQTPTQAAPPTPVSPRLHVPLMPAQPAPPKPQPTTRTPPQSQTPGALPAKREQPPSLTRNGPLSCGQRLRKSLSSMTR
Target sequence (P00748 373-615 limits assumed): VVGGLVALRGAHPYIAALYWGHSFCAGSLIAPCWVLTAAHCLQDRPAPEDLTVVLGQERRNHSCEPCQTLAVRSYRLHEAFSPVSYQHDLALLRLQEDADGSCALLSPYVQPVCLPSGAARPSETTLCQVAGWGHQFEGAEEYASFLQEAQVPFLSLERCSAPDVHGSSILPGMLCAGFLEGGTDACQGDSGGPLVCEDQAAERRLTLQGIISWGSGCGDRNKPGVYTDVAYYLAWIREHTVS
* hit, by the source's call; / = not tested or not shown. This is a sample that favours compounds with a hit; in the whole collection about 0.69% have one here. Rule as the data show it, unless noted: active = inhibition above about 20% (passing the limit was not always enough); inactive = the rest.

SMILES | MMP-13 inhibitor | FXIa inh mix | E coli RNAP | WNV protease inh | MT1-MMP txn act | FXIIa inh mix
CCn1cnc2sc(C(=O)N(Cc3ccc(N(C)C)cc3)Cc3ccco3)c(C)c2c1=O | 0 | 23* | -6 | 1.4 | 1.1 | -20
CCOC(=O)/C(C#N)=C1/C=CN(c2ccccc2)C=N1 | 3 | 7 | 9 | -0.91 | 1.2 | -1
COc1ccccc1-c1nc(-c2ccc(Br)cc2)no1 | -6 | 3 | 8 | -0.27 | 1.8 | 29*
CCOC(=O)C1=C(C)N(CCCC(=O)O)C(=O)NC1c1ccccc1OC(=O)c1cccc(I)c1 (stereo unspecified) | / | / | / | / | 1.1 | /
O=C(CCCNS(=O)(=O)c1cccc2nsnc12)N1CCCCC1 | -4 | 9 | -1 | 0.31 | 1 | 3
CC(C)NC(=O)c1cc(-c2ccc(Br)cc2)on1 | 0 | 5 | 4 | 0.6 | 5.1* | 20
O=C1C(Cl)=C(N2CCCCC2)C(=O)N1c1ccccc1Cl | 2 | 22* | 10 | -0.02 | 1.1 | 5
CCCn1c(NCc2ccc(C)o2)nc2ccccc21 | 4 | 26* | 0 | 1.7 | 1.2 | 10
COc1cccc(Oc2ccc(N)cn2)c1 | -4 | -9 | 6 | 0.26 | 1.3 | 23*
CNC(=O)[C@H](C)/C=C(\I)C(NC(=O)OCc1ccccc1)c1ccc(C(=O)OC)cc1 (stereo partly specified) | / | / | / | / | 1.1 | /
O=S(=O)(Nc1cccnc1)c1cccs1 | 1 | 45* | 1 | 1.5 | 1 | 5
O=C(CSc1nnc(-c2cccs2)n1Cc1ccco1)Nc1ccc2c(c1)OCO2 | 5 | 2 | 9 | 0.69 | 1.1 | 0
CCc1c2c(nc3ccc(N(C)C)cc13)-c1cccc(=O)n1C2 | / | / | / | / | 1 | /
O=C1Nc2ccccc2CCC1Sc1nnc(-c2ccc(Cl)cc2)s1 (stereo unspecified) | / | / | / | / | 2.1* | /
c1coc(CN(Cc2ccco2)c2ncnc3c2oc2ccccc23)c1 | / | / | / | / | 1.1 | /
CCC1=C2CC[C@H]3C(=O)N(c4ccccc4)C(=O)[C@H]3[C@H]2[C@@]2(Cc3ccccc3)C(=NCCc3c[nH]c4ccccc34)OC(=O)N2C1=O | / | / | / | / | 1.2 | /
COc1ccc(OC)c(NS(=O)(=O)c2cccs2)c1 | 6 | 11 | -5 | -6* | 1.2 | 1
CCCC(=O)Nc1nc2ccc(S(N)(=O)=O)cc2s1 | 5 | 3 | 0 | 0.24 | 1.2 | 22*
O=C(Cn1nnc(-c2ccccc2)n1)Nc1ccc2c(c1)OCO2 | / | / | / | / | 1 | /
CCOC(=O)C1CCN(S(=O)(=O)c2ccc(C)cc2)CC1 | / | / | / | / | 1.2 | /
CCN(CC(=O)Nc1ccccc1OC)C(=O)C1CC2C=CC1C2 (stereo unspecified) | -3 | -6 | 2 | -7.5* | 1.1 | 6
CCCCOc1ccccc1C1C(C(=O)OC)=C(C)N(C)C(C)=C1C(=O)OC | 5 | -6 | 2 | 0.45 | 1.2 | -18
Cc1ccccc1NC(=O)C1CCCN(S(=O)(=O)c2cnc[nH]2)C1 (stereo unspecified) | 2 | 4 | 2 | 0.98 | 1.1 | -1
O=c1cc(N2CCc3ccccc3C2)[nH]c(=O)n1C1CCCCC1 | 2 | 2 | 10 | 1.1 | 1 | 35*
Cc1ccccc1-c1noc(-c2ccc(Cl)cc2)n1 | / | / | / | / | 2.1* | /
SMILES | MMP-13 inhibitor | FXIa inh mix | E coli RNAP | WNV protease inh | MT1-MMP txn act | FXIIa inh mix
COC(=O)[C@@H]1C[C@H]1[C@@H](NC(=O)c1cc(C)nn1C)c1ccccc1 | / | / | / | / | 1.2 | /
CCCC[C@H]1C[C@@H]1[C@@H]1N(P(=O)(c2ccccc2)c2ccccc2)[C@](CO)(c2ccccc2)CC12CC2 | / | / | / | / | 1.1 | /
CC(=O)N(c1ccc(N(C(C)=O)S(=O)(=O)c2cccs2)cc1)S(=O)(=O)c1cccs1 | -2 | -1 | 24* | 1.1 | 1 | 3
CC(=O)Nc1nc(CC(=O)c2ccccc2)cs1 | -5 | 36* | 3 | 0.26 | 1.2 | -13
COc1cc2c(cc1NC(=S)Nc1cccc(C(F)(F)F)c1)oc1ccccc12 | / | / | / | / | 1 | /
CCC(=O)n1nc(-c2ccc(OC)cc2)nc1SC | / | / | / | / | 1.1 | /
O=C(NCCc1ccccc1)c1noc2c1CCc1ccccc1-2 | -1 | 36* | 11 | -0.25 | 1.2 | 8
COc1cc(NC(=O)Cn2nnc(-c3ccncc3)n2)cc(OC)c1 | -17 | -2 | 12 | -0.05 | 1.1 | 2
CCOC(=O)C1CCN(S(=O)(=O)c2ccc(C(=O)OC)cc2)CC1 | 5 | 4 | 5 | -5.5* | 1 | 9
COC(=O)c1oc2ccc(Cl)cc2c1-n1cccc1 | / | / | / | / | 1.3 | /
CC(C)(C)c1cnnn1-c1ccc(NC(=O)c2ccc3c(c2)OCO3)cc1 | 1 | 6 | 5 | -1.6 | 1.3 | 6
Cc1cc(C)n2nc(C(=O)NCc3ccccc3)cc2n1 | -20 | / | / | 2.2 | 1 | /
CCC(=O)Nc1ccc(NC(=O)CSc2nnnn2C(C)C)cc1 | -2 | 27* | 12 | -0.28 | 0.9 | 1
Cc1cc(-c2ccccc2C(=O)O)on1 | 0 | -8 | / | -0.27 | 1.1 | 12
COC(=O)Cc1c(C)c2c(OCc3nn[nH]n3)cc(C)cc2oc1=O | -155 | -4 | 6 | -0.36 | 1.2 | 24*
O=C(NCCCn1ccnc1)Nc1cccc2ccccc12 | / | / | / | / | 2.1* | /
COc1ccc(CCn2c(SCC(=O)Nc3cc(C)on3)nc3ccsc3c2=O)cc1OC | 4 | 8 | -2 | -0.34 | 1.2 | 22*
COc1ccc(OC)c(-c2cc(C(=O)Nc3c(C)nn(Cc4ccccc4)c3C)no2)c1 | -5 | 20* | 7 | 0.75 | 1 | 9
CCN(CC)C(=O)c1sc(NC(=O)Cc2cccs2)c(C#N)c1C | 0 | -12 | 7 | -4.4* | 1 | 1
COc1ccc(C2=NO[C@@H]3C(=O)N(c4c(C)cccc4C)C(=O)[C@H]23)cc1OC | 6 | 6 | 24* | -0.21 | 1 | -2
CC(=O)Nc1sc2c(c1C#N)CCCCC2 | 0 | -27 | 22* | -0.0055 | 1.2 | 1
CCOc1cccc(Oc2ccc(C(F)(F)F)cn2)c1 | -2 | 11 | 2 | 0.8 | 1.1 | 4

Bioassay records as filed in PubChem.
